Inconclusive results are not listed. Entries that show only a call come without a potency. More than one record can exist for a structure, and the calls need not agree. Active and inactive are the calls of the source. Calls follow the shape of the dose curve; as a rule, active = well fitted cell-killing curve with a large enough effect in the repeat runs; inconclusive = weak or mixed curves, or effect the other way; inactive = no such curve, though single readings can be large or run the other way.
Assay: qHTS assay for small molecule activators of the heat shock response signaling pathway - cell viability counter screen (AID 743209); also: nearly all actives have a fitted effect of over 50% in size
Details: HSE-bla HeLa viability, CellTiter-Glo luminescence, 5 h; series mostly up to 62.6 µM
Source text: U.S. Tox21 Program National Center for Advancing Translational Sciences [NCATS] NIH Chemical Genomics Center [NCGC] U.S. Environmental Protection Agency [EPA] National Institutes of Environmental Health Sciences [NIEHS] National Toxicology Program [NTP] U.S. Food and Drug Administration [FDA] Tox21 Assay Overview: Various chemicals, environmental and physiological stress conditions may lead to the activation of heat shock response/ unfolded protein response (HSR/UPR). There are three heat shock transcription factors (HSFs) (HSF-1, -2, and -4) mediating transcriptional regulation of the human HSR. To identify the compounds that activate HSR signaling, HSE-bla HeLa cell line (Invitrogen, Carlsbad, CA, USA) containing a beta-lactamase reporter gene under the control of the heat shock response elements was used to screen Tox21 10K compound library. The cytotoxicity of the Tox21 compound library against the HSE-bla HeLa cell line was tested in parallel by measuring the cell viability using CellTiter-Glo assay (Promega, Madison, WI) in the same wells.
Tox21 Assay Protocol Summary: The CellSensor HSE-bla HeLa cells (Invitrogen, Carlsbad, CA, USA) were dispensed at 1500 cells/6uL/well into 1536-well black wall/clear bottom plates using a Multidrop combi (Thermo Fisher Scientific, Waltham, MA) dispenser. After the assay plates were incubated at 37 C and 5% CO2 overnight, 23 nL of compounds dissolved in DMSO, positive controls or DMSO only was transferred to the assay plate by a Pintool station (Kalypsys, San Diego, CA). The plates were incubated at 37 C for 5 h. After 1 uL of LiveBLAzerTM B/G FRET substrate was added using a Flying Reagent Dispenser (FRD, Beckman Coulter, Indianapolis, IN, USA), the plates were incubated at room temperature for 2.5 h, and fluorescence intensity was measured by an Envision plate reader (PerkinElmer, Shelton, CT). For cell viability readout that measures cytotoxicity, 3 ul/well of CellTiter-Glo reagent was added into the assay plates using a FRD. After 30 min incubation at room temperature, the luminescence intensity in the plates was measured using a ViewLux (PerkinElmer) plate reader.
Potency is read from the fitted curve at half-maximal effect.

SMILES | Potency | activity change, negative = cytotoxicity
CC#Cc1cc(C)nc(Nc2ccccc2)n1 | inactive | –
N[C@@H]1C[C@H]1c1ccccc1 | inactive | –
CCC1(c2cccc(O)c2)CCCCN(C)C1 (stereo not given) | inactive | –
Nc1c(Cl)c(F)nc(OCC(=O)O)c1Cl | inactive | –
CCCC(C)(COC(N)=O)COC(N)=O | inactive | –
CNC(=O)O/N=C(/CSC)C(C)(C)C | inactive | –
C=C1C[C@@H]2[C@H](CC[C@]3(C)C(=O)CC[C@@H]23)[C@@]2(C)C=CC(=O)C=C12 | inactive | –
CCOC(=O)COc1ccc(Cl)cc1Cl | inactive | –
Oc1ccc2c3c1O[C@H]1[C@@H](O)C=C[C@H]4[C@@H](C2)NCC[C@@]341 | inactive | –
CCCCS(=O)(=O)Cl | inactive | –
Clc1cc2c(cc1Cl)Oc1cc(Cl)c(Cl)cc1O2 | – | -11.9% [at 0.275 µM] (inactive)
O=C(Cl)C(Cl)Cl | inactive | –
CC(C)(C)C(=O)Cl | inactive | –
CCCN1CCC[C@@H]2Cc3nc(N)ncc3C[C@H]21 | inactive | –
Cc1ccc(Cl)c(O)c1 | inactive | –
O=C(O)CBr | inactive | –
CCC(C(N)=O)N1CCCC1=O (stereo not given) | inactive | –
O=C/C=C/c1ccco1 | inactive | –
CC(C)[N+](C)(CCC(C(N)=O)(c1ccccc1)c1ccccc1)C(C)C | inactive | –
CN(CCO)CCO | inactive | –

SMILES | Potency | activity change, negative = cytotoxicity
CC(C)C(C)(N)C#N (stereo not given) | inactive | –
CCCCCCCCSC(=O)Oc1cc(Cl)nnc1-c1ccccc1 | inactive | –
COc1ccccc1OC | inactive | –
COc1cc(CC(C)N)cc(OC)c1OC (stereo not given) | inactive | –
N#CN | inactive | –
CCOC(=O)CC(SP(=S)(OC)OC)C(=O)OCC (stereo not given) | inactive | –
CCCC[N+](=O)[O-] | inactive | –
BrCc1ccc(Br)cc1 | inactive | –
CCN(CC)C1CCCCC1 | inactive | –
CC1=C2[C@H]3OC(=O)[C@@H](C)[C@@H]3CC[C@@]2(C)C=CC1=O | inactive | –
O=P(O)(O)c1ccccc1 | inactive | –
ClC1=C(Cl)C2(Cl)C(CBr)CC1(Cl)C2(Cl)Cl (stereo not given) | 54.9 µM (active) and inactive | –
CCC(C)C(C)(COC(N)=O)COC(N)=O (stereo not given) | inactive | –
ClCOCCl | inactive | –
C=CC=O | inactive | –
CCOC1Oc2ccc(OS(C)(=O)=O)cc2C1(C)C (stereo not given) | inactive | –
CC(C)(O)C(Cl)(Cl)Cl | inactive | –
CCC(=O)c1ccc(Cl)cc1 | inactive | –
N=C(N)[Se] | inactive | –
CC(C)[C@]12CC(=O)[C@H](C)[C@H]1C2 | inactive | –
